# Screens deposited in PubChem BioAssay by National Center for Advancing Translational Sciences (NCATS).
# JMJD2A Tudor = JMJD2A Tudor domain (human) inhibition. AlphaScreen JMJD2A-Tudor / H3K4me3 peptide binding. Potency, µM (highest dose often 114 µM), inactives show at the top dose activity change, negative = inhibition, hits mostly inhibitors. 4.4% of 390,000 active; note: % is set by controls: 0 for no effect and ±100 for the full control effect; nearly all actives have a fitted effect of over 50% in size
# HP1b binding inh = blocks HP1-beta chromodomain binding to methylated histone tails; P83916; AlphaScreen HP1-beta / biotin-H3K9me3 peptide binding; Potency, µM (series often up to 114 µM), inactives show at the top dose activity change, negative = inhibition, most hits filed as inhibitors; 0.56% of 390,000 active; AID 540317; note: nearly all actives have a fitted effect of over 70% in size
#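 AlphaScreen: HP1-beta (50 nM) preformed 30 min with biotin-H3(1-18)K9me3 peptide (50 nM) in PBS pH 7.4, 0.01% Tween-20. Compound added for 30 min at RT, then streptavidin donor/nickel chelate acceptor beads (10 ug/mL) for 30 min.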
# L3MBTL1 block = blocks human L3MBTL1; Q9Y468; AlphaScreen L3MBTL1–H3K9me1 peptide binding; Potency, µM (series often up to 57.1 µM), inactives show top-dose activity, negative = inhibition, hits mostly inhibitors; 0.66% of 230,000 active; note: % is set by controls: 0 for no effect and ±100 for the full control effect; nearly all actives have a fitted effect of over 60% in size
#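 AlphaScreen assay: L3MBTL1 (50 nM final) was preincubated 30 min at room temperature with biotinylated H3(1-15)K9me1 peptide (75 nM final), then 30 min with library compounds; streptavidin donor and nickel chelate acceptor beads (10 ug/mL final) added, 30 min dark.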
# Sfp PPTase inh = inhibitors of Bacillus subtilis Sfp phosphopantetheinyl transferase; Q9F4F7; Biochemical Sfp PPTase activity, qHTS; Potency, µM, inactives show largest response in the series, negative = inhibition, actives largely listed as inhibitors; 3.5% of 310,000 active; AID 1490;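 note: the enzyme is Sfp with the accession as filed and its product quenches rhodamine fluorescence; 0% = enzyme reaction without inhibitor and -100% = no enzyme wells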
#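 With Hepes-Na pH 7.6 buffer containing 10 mM MgCl2, Sfp (15 nM) modified BHQ-2-YbbR (12.5 uM) using rhodamine-CoA (5 uM). Two reads 30 minutes apart at 525/598 nm yielded each well's rate.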
# G9a inh = inhibitors of human histone lysine methyltransferase G9a; G9a H3K9 monomethylation, AlphaScreen, 2 h; Potency, µM (top dose mostly 102 µM), inactives show at the highest dose activity, negative = inhibition, usual class: inhibitors; 8.8% of 350,000 active; Q96KQ7; note: % is set by controls: 0 for no effect and ±100 for the full control effect; nearly all actives have a fitted effect of over 75% in size
#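 Chemiluminescent proximity detection of H3K9 monomethylation, read after 10 min bead incubation in the dark. Reaction: 20 nM G9a, 500 nM biotin-H3K9 peptide, 20 uM SAM cofactor, 2 h, room temperature, following 15 min enzyme-compound preincubation.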
# BAZ2B block = inhibitors of human BAZ2B bromodomain. AID 504333. Potency, µM (highest dose often 114 µM), inactives show top-dose activity change, negative = inhibition, actives largely listed as inhibitors. AlphaScreen BAZ2B-H3K14Ac peptide displacement. Q9UIF8. 4.4% of 360,000 active; note: % is set by controls: 0 for no effect and ±100 for the full control effect; nearly all actives have a fitted effect of over 60% in size
# Target sequence (Q9UIF8 whole entry, looked up): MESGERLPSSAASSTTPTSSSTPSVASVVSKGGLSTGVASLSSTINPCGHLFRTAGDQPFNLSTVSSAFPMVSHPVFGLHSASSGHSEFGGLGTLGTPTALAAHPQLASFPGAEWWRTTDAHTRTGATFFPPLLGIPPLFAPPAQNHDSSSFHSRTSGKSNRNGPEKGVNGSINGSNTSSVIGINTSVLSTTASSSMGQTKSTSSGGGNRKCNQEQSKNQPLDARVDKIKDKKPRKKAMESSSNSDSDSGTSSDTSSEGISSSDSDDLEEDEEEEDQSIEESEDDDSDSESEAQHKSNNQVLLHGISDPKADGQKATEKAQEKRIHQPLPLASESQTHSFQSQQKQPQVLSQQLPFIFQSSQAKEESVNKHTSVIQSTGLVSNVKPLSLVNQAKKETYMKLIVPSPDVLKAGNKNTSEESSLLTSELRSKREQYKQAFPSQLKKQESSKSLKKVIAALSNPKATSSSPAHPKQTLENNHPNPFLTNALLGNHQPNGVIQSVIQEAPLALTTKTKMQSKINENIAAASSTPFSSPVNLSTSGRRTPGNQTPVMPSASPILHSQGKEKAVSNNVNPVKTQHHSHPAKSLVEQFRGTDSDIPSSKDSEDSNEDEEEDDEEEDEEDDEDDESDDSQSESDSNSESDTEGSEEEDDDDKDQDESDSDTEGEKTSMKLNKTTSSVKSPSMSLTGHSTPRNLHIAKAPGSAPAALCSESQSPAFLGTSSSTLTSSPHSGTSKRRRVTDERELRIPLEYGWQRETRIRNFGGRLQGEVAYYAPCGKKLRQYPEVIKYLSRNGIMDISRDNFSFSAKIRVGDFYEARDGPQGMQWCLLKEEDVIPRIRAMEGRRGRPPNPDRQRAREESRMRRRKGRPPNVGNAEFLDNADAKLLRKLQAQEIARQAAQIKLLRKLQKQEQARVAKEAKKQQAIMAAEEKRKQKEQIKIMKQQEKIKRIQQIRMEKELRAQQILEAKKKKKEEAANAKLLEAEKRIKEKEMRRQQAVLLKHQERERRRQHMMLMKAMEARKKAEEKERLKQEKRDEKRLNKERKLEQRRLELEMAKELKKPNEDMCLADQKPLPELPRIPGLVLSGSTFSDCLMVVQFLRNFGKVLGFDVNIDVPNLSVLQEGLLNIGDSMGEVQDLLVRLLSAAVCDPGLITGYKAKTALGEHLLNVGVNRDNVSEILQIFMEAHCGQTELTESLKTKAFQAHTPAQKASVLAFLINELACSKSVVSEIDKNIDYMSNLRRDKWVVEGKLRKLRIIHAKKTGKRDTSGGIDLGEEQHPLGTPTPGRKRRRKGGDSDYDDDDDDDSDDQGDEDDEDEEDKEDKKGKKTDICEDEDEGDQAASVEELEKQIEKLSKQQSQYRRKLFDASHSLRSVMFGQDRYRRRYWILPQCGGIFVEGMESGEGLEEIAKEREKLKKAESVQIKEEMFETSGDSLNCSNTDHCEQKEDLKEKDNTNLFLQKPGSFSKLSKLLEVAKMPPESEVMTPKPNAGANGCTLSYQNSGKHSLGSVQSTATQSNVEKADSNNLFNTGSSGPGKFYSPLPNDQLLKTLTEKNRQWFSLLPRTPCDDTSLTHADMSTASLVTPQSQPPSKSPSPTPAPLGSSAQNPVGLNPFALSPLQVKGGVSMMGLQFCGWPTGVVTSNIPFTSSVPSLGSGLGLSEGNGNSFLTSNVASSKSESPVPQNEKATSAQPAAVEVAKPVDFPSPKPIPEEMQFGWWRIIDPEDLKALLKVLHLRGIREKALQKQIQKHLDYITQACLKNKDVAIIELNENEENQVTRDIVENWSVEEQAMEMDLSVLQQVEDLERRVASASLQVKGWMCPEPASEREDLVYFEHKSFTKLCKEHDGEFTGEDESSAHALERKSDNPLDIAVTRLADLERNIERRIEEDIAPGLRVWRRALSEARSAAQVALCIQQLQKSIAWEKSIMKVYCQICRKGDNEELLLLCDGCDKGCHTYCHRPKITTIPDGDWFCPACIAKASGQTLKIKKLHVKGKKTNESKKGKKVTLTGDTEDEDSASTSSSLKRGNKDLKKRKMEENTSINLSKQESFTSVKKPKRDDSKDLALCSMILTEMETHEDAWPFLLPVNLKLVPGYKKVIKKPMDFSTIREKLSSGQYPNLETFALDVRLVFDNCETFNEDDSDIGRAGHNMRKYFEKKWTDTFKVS
#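 BAZ2B (50 nM) with biotin-H3(5-23)K14Ac peptide (50 nM) in PBS pH 7.4, 0.01% Tween-20, preformed 30 min, then compound 30 min at room temperature; top concentration 110uM. AlphaScreen streptavidin donor/nickel chelate acceptor beads (10 ug/mL final), 20 min dark, signal read.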
# * hit, by the source's call; ? = inconclusive; . = no result given; [ ] = another dose, or the depositor's remark. Only some compounds are listed: those with a hit (about 12% of all), similar ones and a draw of the others. Calls come from the whole dose curve; as a rule, active = well fitted curve in the direction sought with a large enough effect; inconclusive = small, poorly fitted or top-dose-only effect, or another doubt; inactive = no such curve, though single readings can be large; an effect the other way counts as inactive or inconclusive. Potency is the fitted concentration of half-maximal effect.
SMILES,JMJD2A Tudor,HP1b binding inh,L3MBTL1 block,Sfp PPTase inh,G9a inh,BAZ2B block
Cc1ccc2nc3c(cc(C(N)=S)c(=N)n3CCCOC(C)C)c(=O)n2c1,?,?,3.1%,44.7µM*,22.4µM*,-7.2%
Cn1c(SCn2nnc3ccccc3c2=O)nc2ccccc2c1=O,.,.,5.9%,4.4%,50.1µM*,-6.8%
CCOC(=O)c1[nH]c(C)c(CCC(=O)Nc2cc(C)ccc2OC)c1C,-18.2%,16.0%[57 µM],.,.,-34.9%[59 µM],-11.4%
CCCCOc1ccc(OC(=O)c2sc3ncn(Cc4cccc(F)c4)c(=O)c3c2C)cc1,19.2%,53.6%,.,.,3.0%[59 µM],12.4%
CCN1CCCC1=O,.,.,.,6.3%,19.3%[59 µM],.
Cc1cc(C)nc(N/N=C/C=C/c2ccccc2)n1,-25.0%,31.4%,1.1%,-6.4%,50.1µM*,-32.4%
Cc1c(N2C(=O)/C(=C/c3ccccc3)SC2=S)c(=O)n(-c2ccccc2)n1C,-22.4%,-5.9%,-7.0%,-25.0%,21.3%[0.501 µM],-36.6%
CN(C)c1cccc(C(=O)Nc2nc3ccccc3[nH]2)c1,44.7µM*,?,.,2.4%,50.1µM*,35.5µM*
COc1cc(C2NC(=O)C(C#N)=C(Nc3cccc(C)c3)S2)ccc1O (stereo not drawn),-9.6%,16.6%,1.0%,20µM*,44.7µM*,-29.0%
O=C(CSc1ncccn1)N1CCN(C(c2ccccc2)c2ccccc2)CC1,-19.2%,-0.9%,.,-0.7%,5.62µM*,-6.8%
COCCNc1nnc(SCC(=O)NC(=O)c2ccccc2)s1,-11.5%,34.7%,-3.8%,.,50.1µM*,7.3%
CCOC(=O)CN1NC2(CCCCC2)NC1=S,17.8µM*,-19.8%,.,28.2µM*,?,-5.6%
Cc1ccc(S(=O)(=O)N2CCN(C(=O)CSc3nc4ccccc4c(=O)[nH]3)CC2)cc1,-6.1%,14.4%,.,9.0%,-27.6%[12.7 µM],-37.3%
COc1cc(C(=S)N2CCOCC2)ccc1OC(=O)c1ccc([N+](=O)[O-])cc1[N+](=O)[O-],?,-8.8%,-7.5%,-23.4%,.,-35.1%
Cc1cc(C)c(Cn2c(C)c(CNCc3ccccc3C)c(C(=O)O)c2C)c(C)c1,?,12.3%,.,.,-19.4%[59 µM],-39.0%
O=c1c2cc(Br)cc(Br)c2oc2nc3n(c(=O)c12)CCCS3,.,.,.,2.6%,21.3%[59 µM],3.0%
CC[C@@H](C)CN1C(=O)N[C@@H](c2ccccc2)C(C(=O)OC)=C1C,.,.,.,-1.4%,.,.
O=c1c(CN2CCN(c3cccc(Cl)c3)CC2)coc2c(Cl)cc(Cl)cc12,-13.6%,53.4%,10.7%,?,?,0.2%
CCCCOC(=O)c1ccc(NC(=S)NC(=O)c2ccco2)cc1,-29.7%,-3.8%,.,-15.5%,-45.5%,?
O=S(=O)(c1ccc(F)cc1)N(CC(O)Cn1c2ccccc2c2ccccc21)c1ccccc1 (stereo not drawn),-15.5%,29.0%,.,.,-25.9%[59 µM],2.2%[57.1 µM]
CC(=O)c1c(C)[nH]c(C2=NNC(=NC(C)(C)C)SC2)c1C,-14.6%,27.0%,-1.7%,22.4µM*,31.6µM*,.
N#Cc1nc(Cc2ccccc2)oc1N1CCN(c2ccccc2)CC1,28.2µM*,14.1µM*,?,-6.5%,?,10µM*
O=C(O)C(Cc1ccc(Cl)cc1)Sc1nc2ccccc2[nH]1 (stereo not drawn),-2.1%,-10.7%,.,-7.9%,50.1µM*,-1.2%
O=C1CCC2=C1C1(CCCC1)N=C(Nc1nc3ccccc3o1)N2,-22.0%,.,.,.,.,.
O=C(CN1CCN(CC(=O)Nc2ccccc2Cl)CC1)Nc1ccc2c(c1)OCCO2,16.4%[11.4 µM],40.0%,-6.1%,1.0%,25.1µM*,-7.7%
SMILES,JMJD2A Tudor,HP1b binding inh,L3MBTL1 block,Sfp PPTase inh,G9a inh,BAZ2B block
O=C(COC(=O)CCc1nc2ccccc2n1-c1ccccc1)Nc1ccc(N2CCCCC2)cc1,-20.3%,-6.2%,-9.1%,-0.1%,10µM*,?
CC1=NN(c2ccccc2)C(=O)/C1=C/c1cc(C)n(C2CC2)c1C,-34.6%[11.4 µM],25.9%,-4.8%,18.7%,7.0%[12.7 µM],?
CO[C@]12C[C@@H](COC(=O)c3cncc(Br)c3)CN(C)[C@@H]1Cc1cn(C)c3cccc2c13,.,.,.,4.8%,.,.
Cc1ccn2c(Nc3ccc4c(c3)OCCO4)c(-c3ccc(Cl)s3)nc2c1,?,?,.,.,?,-31.0%
C#CCOCCOCCOCCNc1nc(N2CCN(C(=O)[C@H](Cc3ccc(O)cc3)n3cc([C@@H](N)C(C)CC)nn3)CC2)nc(N2CCN(C(=O)[C@H](Cc3cc4ccccc4[nH]3)n3cc([C@@H](N)Cc4ccc(O)cc4)nn3)CC2)n1 (stereo partly drawn),.,.,.,56.2µM*,?,31.6µM*
CCc1ccc(Nc2cc(C(=O)NCCCN3CCOCC3)c3ccccc3n2)cc1,-9.2%,49.2%,.,35.5µM*,-6.5%,6.8%
COc1ccc2[nH]c3c(N4CCc5ccccc5C4)ncnc3c2c1,?,-17.9%,.,-13.0%,44.7µM*,?
Cc1ccc(NC(=O)c2oc3ccccc3c2NC(=O)C23CC4CC(CC(C4)C2)C3)cc1,-8.6%,23.9%,.,.,-47.8%[59 µM],?
CC(C)OCCCN(Cc1ccco1)C(=O)c1cc2c(s1)-c1ccccc1OC2,113.8%,154.0%,.,.,144.3%[59 µM],102.0%
CCN(C(=O)c1sc2nc3n(c(=O)c2c1C)CCCCC3)c1ccc(OC)cc1,79.4µM*,12.6%,.,.,5.62µM*,35.5µM*
CCC1S/C(=C(\C#N)C(=O)NCc2ccco2)N(c2ccc(F)cc2)C1=O (stereo not drawn),-1.7%,36.8%,1.2%,25.1µM*,?,-30.5%
CC(=O)c1ccc(OCCCC(=O)Nc2cc(S(=O)(=O)N3CCCCC3)ccc2C)cc1,-10.2%,20.7%,4.8%,.,35.5µM*,-7.0%
O=c1nc2ccccc2c(NS(=O)(=O)c2ccc(Cl)cc2)n1-c1ccccc1,56.2µM*,-15.5%,-8.4%,16.5%,4.2%[12.7 µM],-0.6%
CCC(C)(Oc1ccc(C2(c3ccc(OC(C)(CC)C(=O)O)cc3)CCCCC2)cc1)C(=O)O (stereo not drawn),.,.,.,25.2%,-4.6%[12.7 µM],.
CC1(C)OC(=O)C=C[C@@]2(C)C1C[C@@H](O)[C@]1(C)C2CC[C@@]2(C)C(c3ccoc3)OC(=O)[C@H]3O[C@]321 (stereo partly drawn),.,.,.,-3.9%,.,.
CCN1CCN(CCC(=O)Nc2cc(C)ccc2C)CC1,-10.3%,31.6%,-2.4%,17.5%,4.8%,-0.6%
O=C(c1ccco1)N1CCN(c2ncnc3c2[nH]c2ccccc23)CC1,.,.,37.6%,-4.7%,-33.6%[59 µM],7.5%
COc1ccc(N2CCN(C(=O)c3ccc(C)c(NC(=O)C4=C(C)OCCS4)c3)CC2)cc1,?,22.5%,.,9.0%,39.8µM*,44.7µM*
COc1ccc(CCNCC(O)COc2cccc(C(C)=O)c2)cc1OC (stereo not drawn),25.1µM*,?,.,-31.1%,4.2%,70.8µM*
CCCCN1/C(=C/c2ccc3ccccc3[n+]2CC)Sc2ccccc21,31.6µM*,-7.3%,-18.9%,-16.4%,31.6µM*,?
